# PubChem BioAssay (EPA / NIEHS)
# Inconclusive results are not listed. The source made the active and inactive calls. The calls were made as follows, unless noted: active = hit-call score of the fitted dose curve at least 0.9, where 1 is the maximum; inconclusive = response in the unintended direction; inactive = score below 0.9.
# Tests used:
# [1] = CCTE_Mundy_HCI_iCellGluta_NOG_NeuronCount: CCTE's Neurite Outgrowth Assay in iCellGluta cells for Neuron Count, Mundy Lab (AID 2284340);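 also: cells fixed about 48 h after compound addition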
# Procedure, shortened: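 Neuron count read by automated high-content imaging of Hoechst 33342 and betaIII-tubulin/Alexa Fluor-488 labelling in human iPSC glutamatergic neurons. Activity fitted relative to DMSO.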
# [2] = CCTE_Mundy_HCI_iCellGluta_NOG_NeuriteCount: CCTE's Neurite Outgrowth Assay in iCellGluta cells for Neurite Count, Mundy Lab (AID 2284342);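 also: chemical exposure about 48 hours starting 2 hours after plating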
# SERPINA7 (gene 6906) = test: CCTE_GLTED_hTBG: CCTE's human Thyroxine-binding Globulin (TBG) Inhibition Assay, Great Lakes Toxicology and Ecology Division (GLTED) Lab (AID 2284343);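 also: active chemicals lower fluorescence versus DMSO baseline by displacing probe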
# Procedure, shortened: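 Cell-free binding assay in which human TBG is incubated with test chemical for 2 hours and displacement of the fluorescent probe ANSA is read at 380 nm excitation/475 nm emission. Activity is fitted against DMSO as the negative control.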
# [3] = CCTE_Deisenroth_5AR_NBTE_acceptor: CCTE's 5alpha-reductase NanoBRET Target Engagement Assay - Autofluorescence Screen, Deisenroth Lab (AID 2284321; active = hit-call score of the fitted dose curve at least 0.9, where 1 is the maximum; inactive = score below 0.9;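 also: compound fluorescence in the acceptor channel under 460 nm excitation flags autofluorescence artifacts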); details: actives raise or lower the signal
# Procedure, shortened: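 Autofluorescence counter-screen: chemicals at an assumed nominal 100 uM in DMSO were scanned in three independent runs with 460 nm excitation. Gain or loss of acceptor signal was fitted bidirectionally against DMSO.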
# SRD5A2 (gene 6716) = test: CCTE_Deisenroth_5AR_NBTE_ratio: CCTE's 5alpha-reductase NanoBRET Target Engagement Assay - Ratio, Deisenroth Lab (AID 2284322; active = hit-call score of the fitted dose curve at least 0.9, where 1 is the maximum; inactive = score below 0.9); details: actives raise or lower the signal
# Procedure, shortened: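 Reverse-transfect HEK293T with pNLF1-C-SRD5A2, express 20 h. Pre-incubate cells with chemical 3 h (8-point series, 10 nM - 29.9 uM, duplicate). Add testosterone tracer, 2 h more. Add substrate/inhibitor, read donor and acceptor emission.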
# [4] = TAMU_PeakParms_SingleDonor1434_Asystole: Texas A&M University (TAMU) 1.5-hr Human Induced Pluripotent Stem Cell (iPSC)-derived Cardiomyocytes Calcium (Ca+2) Flux Assay for Cardiotoxicity: Asystole (quiescence of beating) (AID 2284328)
# Procedure, shortened: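 Donor 1434 iPSC-cardiomyocytes exposed 90 min at 37C, 5% CO2, to 0.2, 1, 10 and 100 uM in 0.5% DMSO. Ca2+ dye fluorescence gave average peak frequency; POD is EC95, a 95% beat-rate drop versus controls.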
# [5] = IUF_NPC1_cytotoxicity_72hr: Cytotoxicity Assessment at 72 hours in the Leibniz Research Institute for Environmental Medicine (IUF) Neural Progenitor Cell Proliferation Assay (NPC1) (AID 2284332);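 also: rising LDH signal means more cytotoxicity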
# Procedure, shortened: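 Single human fetal cortex neural progenitor spheres (GW 16-19, 0.25-0.35 mm) in EGF/FGF proliferation medium were exposed to compound for 72 h at 37C without renewal. Medium LDH release was read as resorufin fluorescence and fitted as gain-of-signal.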
# [6] = VALA_MIGHUV1_ScratchOnly_WoundArea: VALA Sciences human Umbilical Vein Endothelial Cell Migration (MIGHUV) Assay, Area of Scratch Wound Inhibited Recovery (AID 2284336)
# Procedure, shortened: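 HUVEC monolayers (9000 cells/well) were scratched after 24 h, dosed within 30 min (six concentrations, triplicate, 0.1% DMSO), allowed 24 h recovery, then fixed. Hoechst-stained nuclei in the wound imaged; cytochalasin D as reference.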
# [7] = Tanguay_ZF_120hpf_MO24: Oregon State University Tanguay Lab 24 Hour Post-fertilization zebrafish Assay for Mortality (AID 2284389; active = hit-call score of the fitted dose curve at least 0.9, where 1 is the maximum; inactive = score below 0.9)
# Procedure, shortened: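 Dechorionated wild-type zebrafish embryos, 1 per well, statically exposed from 6 hpf at 28C, 0.64% DMSO final. Mortality scored as binary present/absent at 24 hpf by brightfield microscopy, relative to DMSO.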
# [8] = Tanguay_ZF_120hpf_DP24: Oregon State University Tanguay Lab 24 Hour Post-fertilization zebrafish Assay for Delayed Development (AID 2284390; active = hit-call score of the fitted dose curve at least 0.9, where 1 is the maximum; inactive = score below 0.9)
# Procedure, shortened: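 Dechorionated 5D wild-type zebrafish embryos exposed statically from 6 hpf, one per well, 0.64% DMSO final, 28 C, sealed and dark. Developmental progression scored at 24 hpf by brightfield as binary present/absent; dead embryos excluded.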
# [9] = Tanguay_ZF_120hpf_CRAN: Oregon State University Tanguay Lab 120 Hour Post-fertilization zebrafish Assay for Craniofacial Malformation (AID 2284397; active = hit-call score of the fitted dose curve at least 0.9, where 1 is the maximum; inactive = score below 0.9)
# Procedure, shortened: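 Dechorionated Tropical 5D wild-type zebrafish embryos, one per well, were statically exposed from 6 to 120 hpf at 28C in 0.64% DMSO, with 5uM trimethyltin chloride as positive control. Craniofacial malformation was scored present/absent by brightfield microscopy, relative to DMSO.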
# [10] = Tanguay_ZF_120hpf_AXIS: Oregon State University Tanguay Lab 120 Hour Post-fertilization zebrafish Assay for Axial Malformation (AID 2284398; active = hit-call score of the fitted dose curve at least 0.9, where 1 is the maximum; inactive = score below 0.9)
# Procedure, shortened: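 Dechorionated 5D wild-type zebrafish embryos exposed statically, one per well, from 6 to 120 hpf at 28C, 0.64% DMSO. Axial malformation scored as present/absent by brightfield microscopy at 120 hpf; dead embryos not scored.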
compound,measurement,setting,value
CN(C)[C@@H]1C(=O)C(C(N)=O)=C(O)[C@@]2(O)C(=O)C3=C(O)c4c(O)cccc4[C@@](C)(O)[C@H]3C[C@@H]12,outcome,[1],inactive
same,outcome,[2],inactive
Nc1ccc(Oc2ccc(N)cc2)cc1,AC50,SERPINA7 (gene 6906),25.3 µM (active)
c1ccc2c(c1)-c1cccc3cccc-2c13,outcome,[3],inactive
same,outcome,SRD5A2 (gene 6716),inactive
ClC1=C(Cl)[C@]2(Cl)[C@H]3[C@H]([C@@H]4C=C[C@H]3C4)[C@@]1(Cl)C2(Cl)Cl,outcome,[4],inactive
COc1cc(C=O)cc2c1[C@H](COC(N)=O)[C@]1(OC(C)=O)ON2C[C@H]2[C@@H]1N2C(C)=O,outcome,[3],inactive
same,outcome,SRD5A2 (gene 6716),inactive
CCCCCCCCn1sccc1=O,AC50,[3],73.2 µM (active)
same,AC50,SRD5A2 (gene 6716),71.1 µM (active)
same,outcome,[4],inactive
CC(C)(O)c1cnn2c(-c3ccc(F)c(-c4c(F)cccc4C#N)c3)cnc2n1,outcome,[3],inactive
same,AC50,SRD5A2 (gene 6716),13.5 µM (active)
Brc1ccc(Oc2ccccc2)cc1,AC50,SERPINA7 (gene 6906),45.4 µM (active)
[O-][Cl+]O,outcome,[5],inactive
same,outcome,[1],inactive
same,outcome,[2],inactive
Nc1ccc(N=Nc2ccccc2)cc1,outcome,[3],inactive
same,AC50,SRD5A2 (gene 6716),50 µM (active)
same,AC50,SERPINA7 (gene 6906),20.9 µM (active)
CCC[CH2][Sn]([Cl])([CH2]CCC)[CH2]CCC,AC50,[3],4.25 µM (active)
same,AC50,SRD5A2 (gene 6716),16.8 µM (active)
same,AC50,[5],0.637 µM (active)
same,AC50,[1],0.257 µM (active)
same,AC50,[2],0.183 µM (active)
Clc1ccc(Cl)c(Cl)c1,outcome,[6],inactive
CCCCOC(=O)c1ccccc1C(=O)OCc1ccccc1,outcome,[5],inactive
same,outcome,[1],inactive
same,outcome,[2],inactive
same,AC50,SERPINA7 (gene 6906),2.23 µM (active)
CCNS(=O)(=O)C(F)(F)C(F)(F)C(F)(F)C(F)(F)C(F)(F)C(F)(F)C(F)(F)C(F)(F)F,outcome,[7],inactive
same,outcome,[8],inactive
same,AC50,[9],75.6 µM (active)
same,AC50,[10],70.1 µM (active)
